Assay outcomes as filed in PubChem.
Hits are enriched below; roughly 11% of the tested compounds scored in any of these assays.
G9a block: qHTS Assay for Inhibitors of Histone Lysine Methyltransferase G9a | G9a H3K9 monomethylation, AlphaScreen, 2 h | Potency, µM (doses to about 102 µM), usual class: inhibitors | 350,000 compounds, 8.8% hits | Histone-lysine N-methyltransferase EHMT2 (Homo sapiens), Q96KQ7; further: nearly all actives have a fitted effect of over 75% in size
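Compounds were preincubated with 20 nM G9a for 15 min, after which biotinylated H3K9 peptide (500 nM) and SAM (20 uM) started a 2 h room-temperature reaction. Monomethylated product was quantified by antibody-based AlphaScreen chemiluminescence.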
JMJD2A Tudor: qHTS Assay for Inhibitors of JMJD2A-Tudor Domain | 390,000 compounds, 4.4% hits | Potency, µM (titrated, usually from 114 µM), usual class: inhibitors | AlphaScreen JMJD2A-Tudor / H3K4me3 peptide binding | AID 504339, 2011; further: nearly all actives have a fitted effect of over 50% in size
HP1b chromo inh: HTS for Inhibitors of HP1-beta Chromodomain Interactions with Methylated Histone Tails. AlphaScreen HP1-beta / biotin-H3K9me3 peptide binding. Potency, µM (doses to about 114 µM), hits mostly inhibitors. 390,000 compounds, 0.56% hits. AID 540317, 2011; further: nearly all actives have a fitted effect of over 70% in size
Target sequence (P83916 whole entry, looked up): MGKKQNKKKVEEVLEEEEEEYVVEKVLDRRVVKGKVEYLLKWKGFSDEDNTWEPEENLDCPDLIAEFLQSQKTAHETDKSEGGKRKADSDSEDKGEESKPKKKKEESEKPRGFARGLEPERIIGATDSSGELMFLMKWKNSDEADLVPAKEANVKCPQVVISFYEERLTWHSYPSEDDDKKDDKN
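Compound inhibition of the preformed complex between 50 nM HP1-beta and 50 nM biotinylated H3K9me3 peptide was read by AlphaScreen. Buffer was PBS pH 7.4 with 0.01% Tween-20. Incubations ran 30 min at room temperature, with 10 ug/mL donor/acceptor beads.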
PI5P4K alpha inh: qHTS for Inhibitors of phosphatidylinositol 5-phosphate 4-kinase (PI5P4K); PI5P4Kalpha enzyme, ADP-Glo luminescence, 60 min; hits give low values; Phosphatidylinositol 5-phosphate 4-kinase type-2 alpha (Homo sapiens), P48426; 330,000 compounds, 1.2% hits; max response, %; active means max response of -50% or lower; inconclusive means between -30% and -50%; inactive means -30% or higher; further: value at the top dose of about 77 µM
Target sequence (P48426 whole entry, looked up): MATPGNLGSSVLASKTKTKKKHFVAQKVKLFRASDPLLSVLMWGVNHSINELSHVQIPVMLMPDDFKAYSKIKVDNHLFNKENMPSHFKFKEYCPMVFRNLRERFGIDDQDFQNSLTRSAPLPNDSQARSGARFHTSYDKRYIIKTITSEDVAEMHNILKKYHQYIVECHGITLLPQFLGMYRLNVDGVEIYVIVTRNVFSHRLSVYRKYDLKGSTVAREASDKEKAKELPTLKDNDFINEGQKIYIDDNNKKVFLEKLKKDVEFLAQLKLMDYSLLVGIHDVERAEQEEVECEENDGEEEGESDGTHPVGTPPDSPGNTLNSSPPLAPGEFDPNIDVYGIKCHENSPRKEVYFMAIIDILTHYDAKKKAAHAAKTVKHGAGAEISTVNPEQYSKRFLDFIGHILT
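Luminescence from ADP-Glo served as readout of PI5P4Kalpha activity in a qHTS format. Reaction: enzyme, substrate, compound, ATP at 5 microM final, 60 min at RT.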
BAZ2B inh: qHTS Assay for Inhibitors of BAZ2B; AlphaScreen BAZ2B-H3K14Ac peptide displacement; Potency, µM (doses to about 114 µM), usual class: inhibitors; 360,000 compounds, 4.4% hits; AID 504333, 2011; further: nearly all actives have a fitted effect of over 60% in size
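Compounds, titrated to a top concentration of 110 uM, were incubated 30 min at room temperature with preformed BAZ2B/acetyl-K14 H3 peptide complex (50 nM each). Proximity signal was measured by AlphaScreen after 20 min with beads.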
L3MBTL1 block: qHTS Assay for the Inhibitors of L3MBTL1; 230,000 compounds, 0.66% hits; Potency, µM (top dose mostly 57.1 µM), usual class: inhibitors; AID 485360, 2010; AlphaScreen L3MBTL1–H3K9me1 peptide binding; further: nearly all actives have a fitted effect of over 60% in size
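Read-out is AlphaScreen signal from streptavidin donor and nickel chelate acceptor beads (10 ug/mL final each) bridging L3MBTL1 (50 nM) and biotinylated K9-monomethylated H3(1-15) peptide (75 nM), after 30 min compound exposure at room temperature.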
Of the large screens only hits and unclear results are named; the others gave an inactive call; ! = not active in a repeat. Unless noted, the call rests on the fitted dose curve; in most records, active means well fitted inhibition curve with a large enough effect; inconclusive means small, poorly fitted or top-dose-only effect; inactive means no such curve, though single readings can be large or run the other way.

CC(C)(C)C(=O)Nc1nnc(-c2ccccc2)c(-c2ccccc2)n1	none (no result: G9a block)
CC1Sc2ccc(S(=O)(=O)CCC(=O)NCc3ccccc3)cc2NC1=O (centres undefined)	JMJD2A Tudor 79.4µM, HP1b chromo inh inconclusive (no result: L3MBTL1 block)
Cc1cc(C)n2nc(C(=O)Nc3nnc(C4CC4)s3)nc2n1	G9a block inconclusive, JMJD2A Tudor 8.9µM
COc1cccc(-c2cnc3c(NC=O)cc(-c4cccc(NC(C)=O)c4)cn23)c1	PI5P4K alpha inh -77.0 (no result: G9a block, JMJD2A Tudor, HP1b chromo inh, BAZ2B inh, L3MBTL1 block)
COc1ccc(/C=C2\SC(c3ccc(C)cc3)=NC2=O)cc1OC	G9a block 2.2µM, JMJD2A Tudor 28µM, HP1b chromo inh 20µM (no result: PI5P4K alpha inh)
COc1cc(/C=C2\SC(N)=NC2=O)ccc1OCC(=O)Nc1ccc(C)cc1	none
Cc1oc2c(O)c(O)ccc2c(=O)c1-c1cnn(-c2ccccc2)c1	G9a block inconclusive, JMJD2A Tudor inconclusive, BAZ2B inh inconclusive (no result: PI5P4K alpha inh)
Cc1ccc(CNC(=O)CN(C)S(=O)(=O)c2ccc(Br)s2)cc1	none (no result: PI5P4K alpha inh, L3MBTL1 block)
C[C@@](N)(Cc1ccc(O)c(O)c1)C(=O)O	none (no result: JMJD2A Tudor, HP1b chromo inh, PI5P4K alpha inh, BAZ2B inh, L3MBTL1 block)
COc1ccc(-n2c(=O)c3ccc(C(=O)NCc4ccc(C)cc4)cc3n(Cc3ccc(F)cc3Cl)c2=O)cc1	none (no result: PI5P4K alpha inh, BAZ2B inh, L3MBTL1 block)
COc1ccc(NC(=O)CSc2nnc(Cc3cccn3C)n2CCc2ccccc2)c(OC)c1	JMJD2A Tudor inconclusive, BAZ2B inh 50.1µM (no result: PI5P4K alpha inh)
COC(=O)C1=C(C(=O)OC)C(c2ccc(OC)c(OC)c2)c2sc(=O)[nH]c2S1 (centres undefined)	G9a block 28µM, JMJD2A Tudor 40µM (no result: L3MBTL1 block)
CCCSc1nc(N)c2c3c(sc2n1)CN(C)CC3	none
C#CCOCCOCCOCCNc1nc(N2CCN(C(=O)[C@H](CCCCN)n3cc([C@@H](N)C(C)CC)nn3)CC2)nc(N2CCN(C(=O)[C@H](Cc3cc4ccccc4[nH]3)n3cc([C@@H](N)CC(C)C)nn3)CC2)n1 (some centres undefined)	G9a block inconclusive, JMJD2A Tudor 35µM, PI5P4K alpha inh -57, BAZ2B inh 32µM
CCOC(=O)C1CCN(C(=O)c2n[nH]c(=O)c3ccccc23)CC1	none
COc1cccc(C2C(C#N)=C(N)OC3=C2C(=O)CC(c2ccco2)C3)c1OCc1ccc(F)cc1 (centres undefined)	JMJD2A Tudor inconclusive, BAZ2B inh inconclusive
CN(C)CCCOC(=O)COc1ccc(C(C)(C)C)cc1	none
CCCSc1nnc(CSc2nc(C)cc(C)n2)n1C	JMJD2A Tudor 56.2µM
CCCNC(=O)C1CCN(S(=O)(=O)c2ccc3c(c2)CCCN3C(C)=O)CC1	none (no result: PI5P4K alpha inh, L3MBTL1 block)
O=C1CS/C(=N/N=C/c2ccccc2)N1c1ccc(O)cc1	none (no result: G9a block)
CCOc1ccc(CNC(=O)c2ccccc2NC(=O)c2nsc3ccccc23)cc1	none (no result: PI5P4K alpha inh, L3MBTL1 block)
CCSc1nnc(N2C(=O)C(O)=C(C(=O)c3ccco3)C2c2cccc(OC)c2)s1 (centres undefined)	G9a block 35µM, JMJD2A Tudor 89µM, PI5P4K alpha inh inconclusive, BAZ2B inh inconclusive (no result: L3MBTL1 block)
CCOC(=O)N1CCc2c(sc3c2c(=O)n(Cc2ccccc2)c(=O)n3Cc2cccc(Cl)c2)C1	none (no result: PI5P4K alpha inh, L3MBTL1 block)
CN1C(=O)C(N=Nc2ccccc2C(=O)O)N(C)C1=S (centres undefined)	G9a block 1.8µM, BAZ2B inh inconclusive
CCOC(=O)c1[nH]c2ccccc2c1NC(=S)Nc1ccccc1C	G9a block 31.6µM
CSc1nnc(NC(=O)c2ccc(S(=O)(=O)N(C)C)cc2)s1	G9a block 22µM (no result: L3MBTL1 block)
COc1ccc(C(=O)CN2C(=O)N(c3cc(C)cc(C)c3)S(=O)(=O)c3ccccc32)cc1	none (no result: PI5P4K alpha inh, L3MBTL1 block)
COc1ccc(CN2CCNC(=O)C2CC(=O)NCCC2=CCCCC2)c(F)c1 (centres undefined)	none (no result: L3MBTL1 block)
O=C(O)c1cccc(Nc2ncnc3sccc23)c1	G9a block 40µM
COc1ccc(-c2nc(-c3cccc(C)c3)nc(N3CCN(C)CC3)c2C#N)cc1	G9a block 79µM
N#Cc1sc(=O)[nH]c1Cl	JMJD2A Tudor 89µM!, PI5P4K alpha inh inconclusive (no result: G9a block, BAZ2B inh, L3MBTL1 block)
COc1cc(C(=O)Nc2ccc(OCc3cc(=O)n4cccc(C)c4n3)cc2)cc(OC)c1OC	none (no result: PI5P4K alpha inh, L3MBTL1 block)
C#CCCCCCCC#CCN(C)C	G9a block 28.2µM, JMJD2A Tudor 1.78µM, HP1b chromo inh inconclusive, BAZ2B inh inconclusive
Cc1ccc(NC(=O)CSc2cn[nH]n2)cc1	G9a block 50.1µM (no result: L3MBTL1 block)
CSCCC(NC(=O)c1ccccc1Cl)C(=O)N1CCCCCCC1 (centres undefined)	none
Cc1ccc2cccc(NC(=O)c3cccc4c(Br)cccc34)c2n1	none (no result: PI5P4K alpha inh, L3MBTL1 block)
NC(=O)C1CCN(C(=O)Cn2c(-c3cccs3)cc3ccccc32)CC1	none (no result: PI5P4K alpha inh, L3MBTL1 block)
Cc1oc2c(O)c(O)ccc2c(=O)c1-c1ccccc1	G9a block inconclusive, JMJD2A Tudor 8.9µM, BAZ2B inh inconclusive (no result: L3MBTL1 block)
Oc1ccc2ccccc2c1C=NC12CN3CCN(CN(C3)C1)C2	G9a block inconclusive, JMJD2A Tudor 79µM, HP1b chromo inh inconclusive, BAZ2B inh inconclusive
COc1ccc(/C=C2/SC(=O)N(CCC(=O)Nc3ccc(C)cc3)C2=O)cc1OC	none (no result: JMJD2A Tudor, HP1b chromo inh, PI5P4K alpha inh)
COc1cc(C2C(C(=O)c3ccc(C)o3)=C(O)C(=O)N2Cc2ccccc2)ccc1O (centres undefined)	G9a block 45µM, JMJD2A Tudor inconclusive
O=S(=O)(Nc1ccc(N2CCCCC2)cc1)c1ccc(F)cc1	JMJD2A Tudor inconclusive, HP1b chromo inh inconclusive, BAZ2B inh 79µM (no result: G9a block)
Cc1cc(C)cc(Nc2cc(C(=O)NCc3ccccc3)c3ccccc3n2)c1	none (no result: PI5P4K alpha inh, BAZ2B inh, L3MBTL1 block)
CC(C)(C)NC(=S)Nc1ccc(Nc2ccccc2)cc1	G9a block 11µM, JMJD2A Tudor 32µM, BAZ2B inh 28µM, L3MBTL1 block inconclusive (no result: PI5P4K alpha inh)
